Records with an inconclusive call do not appear. Calls of active or inactive are those of the source. The calls were made as follows, unless noted: active = hit-call score of the fitted dose curve at least 0.9, where 1 is the maximum; inconclusive = response in the unintended direction; inactive = score below 0.9.
Tests used:
[1] = target: Retinoic acid receptor alpha (Homo sapiens) (UniProt P10276); test: ATG_DR5_RAR_CIS: Attagene CIS-FACTORIAL HepG2 Assay for human Retinoic Acid Receptor Alpha (RARE), DR5 submotif (AID 2282934; active = hit-call score of the fitted dose curve at least 0.9, where 1 is the maximum; inactive = score below 0.9); conditions: HepG2 Attagene cis-factorial RARE DR5 reporter, mRNA; actives raise or lower the signal
Sequence of Retinoic acid receptor alpha (Homo sapiens) (P10276 whole entry, looked up): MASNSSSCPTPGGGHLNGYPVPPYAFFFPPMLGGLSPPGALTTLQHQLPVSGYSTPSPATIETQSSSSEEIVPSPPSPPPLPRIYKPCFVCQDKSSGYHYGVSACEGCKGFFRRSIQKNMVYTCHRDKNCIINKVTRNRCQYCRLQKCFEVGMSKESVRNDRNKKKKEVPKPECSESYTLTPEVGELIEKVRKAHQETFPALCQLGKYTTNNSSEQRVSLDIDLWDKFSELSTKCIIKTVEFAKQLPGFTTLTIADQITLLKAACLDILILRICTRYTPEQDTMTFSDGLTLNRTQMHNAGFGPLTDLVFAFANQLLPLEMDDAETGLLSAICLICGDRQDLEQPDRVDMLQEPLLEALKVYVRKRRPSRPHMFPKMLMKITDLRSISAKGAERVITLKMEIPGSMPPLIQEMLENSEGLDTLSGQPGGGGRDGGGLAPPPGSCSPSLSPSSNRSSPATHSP
How it was run: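 HepG2 cells transiently transfected with multiplexed reporter units; DR5 cis-element drives reporter through endogenous transcription factors. After 24 h dosing, reporter mRNA quantified by RT-PCR, fluorescent labeling, HpaI digestion and capillary electrophoresis; bidirectional fitting versus DMSO.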

[2] = target: Nuclear receptor subfamily 1 group I member 3 (Homo sapiens) (UniProt Q14994); test: ATG_CAR_TRANS: Attagene TRANS-FACTORIAL HepG2 Assay for human Constitutive Androstane Receptor (CAR) (AID 2282969); conditions: HepG2 Attagene TRANS-FACTORIAL CAR reporter;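 also: activators raise reporter mRNA above DMSO so AC50 marks induction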
How it was run: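 HepG2 cells transiently transfected with GAL4-UAS reporter units; TRANS format reads activity of exogenous chimeric NR-Gal4 protein. After 24 h dosing, reporter mRNA quantified by RT-PCR, 6-FAM labelling and capillary electrophoresis; gain of signal fitted against DMSO.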

[3] = target: Oxysterols receptor LXR-alpha (Homo sapiens) (UniProt Q13133); test: ATG_LXRa_TRANS: Attagene TRANS-FACTORIAL HepG2 Assay for human Liver X Receptor alpha (LXRa) (AID 2282980); conditions: HepG2 Attagene TRANS reporter, LXRa transactivation
Sequence of Oxysterols receptor LXR-alpha (Homo sapiens) (Q13133 whole entry, looked up, the tested form may be a part): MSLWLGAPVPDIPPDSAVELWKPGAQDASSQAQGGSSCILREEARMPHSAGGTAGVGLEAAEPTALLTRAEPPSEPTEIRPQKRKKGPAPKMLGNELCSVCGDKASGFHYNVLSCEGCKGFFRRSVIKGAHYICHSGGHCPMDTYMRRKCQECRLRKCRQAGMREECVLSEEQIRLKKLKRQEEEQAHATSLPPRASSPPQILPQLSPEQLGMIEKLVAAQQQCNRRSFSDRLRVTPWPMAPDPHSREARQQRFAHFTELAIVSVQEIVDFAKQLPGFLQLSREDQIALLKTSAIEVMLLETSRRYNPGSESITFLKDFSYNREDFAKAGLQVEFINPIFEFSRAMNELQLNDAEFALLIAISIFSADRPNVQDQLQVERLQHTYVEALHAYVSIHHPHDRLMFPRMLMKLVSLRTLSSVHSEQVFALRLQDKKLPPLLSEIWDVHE
How it was run: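 Read-out: reporter transcript levels by RT-PCR plus capillary electrophoresis, fluorescence intensity. Transiently transfected HepG2, exogenous NR-GAL4 chimera, GAL4-UAS reporters; 24 h compound exposure. Activity = increase over DMSO negative control.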

[4] = target: Nuclear receptor subfamily 4 group A member 2 (Homo sapiens) (UniProt P43354); test: ATG_NURR1_TRANS: Attagene TRANS-FACTORIAL HepG2 Assay for human Nuclear Receptor Related Protein 1 (NURR1) (AID 2282985); conditions: HepG2 Attagene TRANS reporter, mRNA readout
Sequence of Nuclear receptor subfamily 4 group A member 2 (Homo sapiens) (P43354 whole entry, looked up): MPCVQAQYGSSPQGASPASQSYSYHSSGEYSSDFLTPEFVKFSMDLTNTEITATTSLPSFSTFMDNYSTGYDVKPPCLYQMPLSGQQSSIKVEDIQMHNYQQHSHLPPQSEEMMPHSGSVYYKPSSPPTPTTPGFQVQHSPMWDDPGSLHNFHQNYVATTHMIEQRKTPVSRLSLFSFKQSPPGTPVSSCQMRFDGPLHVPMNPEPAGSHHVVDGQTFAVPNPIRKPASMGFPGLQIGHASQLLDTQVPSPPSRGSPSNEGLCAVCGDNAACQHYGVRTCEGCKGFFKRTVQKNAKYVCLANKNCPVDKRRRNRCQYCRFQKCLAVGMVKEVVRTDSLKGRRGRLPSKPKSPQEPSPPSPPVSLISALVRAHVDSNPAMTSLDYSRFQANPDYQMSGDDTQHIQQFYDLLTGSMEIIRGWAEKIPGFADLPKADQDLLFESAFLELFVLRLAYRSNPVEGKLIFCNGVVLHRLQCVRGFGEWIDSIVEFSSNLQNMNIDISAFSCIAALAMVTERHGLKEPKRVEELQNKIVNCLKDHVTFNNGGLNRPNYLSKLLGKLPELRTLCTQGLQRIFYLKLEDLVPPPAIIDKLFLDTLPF
How it was run: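 HepG2 / transient MRTU transfection / 24 h compound exposure / RT-PCR + CE fluorescence of reporter mRNA / gain-of-signal vs DMSO.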

[5] = target: human RAR-related Orphan Receptor gamma (RORg), RORC (gene 6097) (UniProt P51449); test: ATG_RORg_TRANS: Attagene TRANS-FACTORIAL HepG2 Assay for human RAR-related Orphan Receptor gamma (RORg) (AID 2283011)
Sequence of human RAR-related Orphan Receptor gamma (RORg), RORC (gene 6097) (P51449 whole entry, looked up, the tested form may be a part): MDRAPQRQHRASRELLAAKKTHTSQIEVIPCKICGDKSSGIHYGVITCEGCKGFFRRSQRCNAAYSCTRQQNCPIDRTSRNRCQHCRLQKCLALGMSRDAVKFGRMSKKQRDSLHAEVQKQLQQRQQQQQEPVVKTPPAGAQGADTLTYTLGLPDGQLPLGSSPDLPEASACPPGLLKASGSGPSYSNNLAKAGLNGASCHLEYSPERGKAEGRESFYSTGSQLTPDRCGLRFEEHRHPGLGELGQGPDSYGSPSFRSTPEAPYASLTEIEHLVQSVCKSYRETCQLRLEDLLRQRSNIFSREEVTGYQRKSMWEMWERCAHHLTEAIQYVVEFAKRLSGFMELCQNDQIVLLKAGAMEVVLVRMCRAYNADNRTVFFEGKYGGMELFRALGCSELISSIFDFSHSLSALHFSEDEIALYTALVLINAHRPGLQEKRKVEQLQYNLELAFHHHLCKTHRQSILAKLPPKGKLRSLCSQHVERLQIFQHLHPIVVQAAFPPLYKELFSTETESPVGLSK
How it was run: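 Transient MRTU transfection of HepG2 (TRANS format, exogenous NR-Gal4 chimera). 24 h dosing. Total RNA → oligo(dT) RT → PCR → 6-FAM labelling → HpaI cut → CE. Gain vs DMSO.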

[6] = TOX21_p53_BLA_p3_viability: Viability Assessment in the Tox21 HCT-116 p53 Agonism Beta-lactamase Assay, Phase 3 (AID 2283593);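 also: cells exposed to compound for 16 h before reading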
How it was run: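 HCT116 cells, 4000/well, dosed 5 h after plating by pin transfer (217-fold dilution from DMSO stock) and incubated 16 h at 37C, 5% CO2. Viability read as ATP luminescence with CellTiter-Glo after 30 min at room temperature.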

[7] = TOX21_p53_BLA_p4_viability: Viability Assessment in the Tox21 HCT-116 p53 Agonism Beta-lactamase Assay, Phase 4 (AID 2283597);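 also: hits lower the luminescence signal meaning cytotoxicity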
How it was run: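 We seeded HCT116 p53 reporter cells at 4000/well and waited 5 h. We then added compounds in DMSO at a 217-fold dilution and incubated for 16 h. Viability was read as CellTiter-Glo luminescence after 30 min at RT.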

[8] = TOX21_p53_BLA_p5_viability: Viability Assessment in the Tox21 HCT-116 p53 Agonism Beta-lactamase Assay, Phase 5 (AID 2283600)
How it was run: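 Compounds, pinned from DMSO at 217-fold dilution, were left on the cells for 16 h. The viability endpoint was ATP content measured by CellTiter-Glo luminescence, where falling signal reflects cytotoxicity.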

[9] = ACEA_ER_AUC_viability: ACEA Biosciences xCELLigence Real-Time Cell Analysis on Estrogen Receptor Agonism for Viability (AID 2283782);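 also: continuous compound exposure with impedance area under curve over 80 h; hit means loss of impedance signal meaning reduced cell growth or viability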
How it was run: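 T47D cells preconditioned in phenol red-free RPMI with charcoal-stripped FBS, then dosed with 8-point 1:4 series from 100 uM (up to 0.5% DMSO). Impedance monitored up to ~80 h; area-under-curve loss versus DMSO taken as viability.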

[10] = CCTE_Harrill_HTTr_Viability_MCF7: CCTE's 6-hour Cell Viability Assessment for the High-Throughput Transcriptomics (HTTr) Platform, in MCF-7 cells cultured in DMEM + 10% fetal bovine serum, Harrill Lab (AID 2284010; active = hit-call score of the fitted dose curve at least 0.9, where 1 is the maximum; inactive = score below 0.9)
How it was run: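 Membrane integrity was scored by high-content imaging of propidium iodide dye exclusion after a 6 h exposure across an eight-point dilution series. Data were fitted bidirectionally relative to DMSO as negative control and baseline.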

[11] = CCTE_Harrill_HTTr_Apoptosis_MCF7: CCTE's 6-hour Apoptosis Assessment for the High-Throughput Transcriptomics (HTTr) Platform, in MCF-7 cells cultured in DMEM + 10% fetal bovine serum, Harrill Lab (AID 2284011; active = hit-call score of the fitted dose curve at least 0.9, where 1 is the maximum; inactive = score below 0.9)
How it was run: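 Read-out: CellEvent Caspase 3/7 Green signal by high content imaging, gain-of-signal indicating apoptosis. MCF-7 cells, DMEM + 10% FBS, eight-point dilution series, 6 h exposure. Curves fitted bidirectionally relative to DMSO negative control.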

[12] = ATG_GAL4_TRANS: Attagene TRANS-FACTORIAL HepG2 Assay for GAL4 (Internal Marker) (AID 2282976); conditions: HepG2 Attagene TRANS GAL4 internal marker reporter
How it was run: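 RT-PCR/capillary electrophoresis readout of reporter mRNA. HepG2, transient MRTU transfection (GAL4-UAS reporters), 24 h compound exposure. Background-control endpoint, positive direction vs DMSO baseline.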

[13] = target: human Peroxisome Proliferator-activated Receptor alpha (PPARa), PPARA (gene 5465) (UniProt Q07869); test: ATG_PPARa_TRANS: Attagene TRANS-FACTORIAL HepG2 Assay for human Peroxisome Proliferator-activated Receptor alpha (PPARa) (AID 2283001)
Sequence of human Peroxisome Proliferator-activated Receptor alpha (PPARa), PPARA (gene 5465) (Q07869 whole entry, looked up, the tested form may be a part): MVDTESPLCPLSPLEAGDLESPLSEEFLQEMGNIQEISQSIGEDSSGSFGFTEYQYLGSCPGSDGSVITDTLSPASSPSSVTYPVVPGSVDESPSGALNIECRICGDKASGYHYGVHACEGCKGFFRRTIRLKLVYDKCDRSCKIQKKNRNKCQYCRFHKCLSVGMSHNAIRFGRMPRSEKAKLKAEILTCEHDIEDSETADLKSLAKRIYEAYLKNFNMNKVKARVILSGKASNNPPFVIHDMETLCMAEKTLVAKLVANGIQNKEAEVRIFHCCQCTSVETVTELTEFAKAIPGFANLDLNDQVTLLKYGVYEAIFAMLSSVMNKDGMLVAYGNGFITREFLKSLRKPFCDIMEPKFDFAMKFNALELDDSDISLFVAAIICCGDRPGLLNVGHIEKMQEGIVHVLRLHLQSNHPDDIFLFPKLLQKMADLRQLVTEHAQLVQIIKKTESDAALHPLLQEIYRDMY
How it was run: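 Measures transcriptional activity of an exogenous chimeric PPARa-Gal4 protein in transiently transfected HepG2 cells after 24 h dosing. Reporter mRNA quantified via RT-PCR and capillary electrophoresis; DMSO served as negative control.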

[14] = target: human Thyroid Receptor alpha (THRa1), THRA (gene 7067) (UniProt P10827); test: ATG_THRa1_TRANS: Attagene TRANS-FACTORIAL HepG2 Assay for human Thyroid Receptor alpha (THRa1) (AID 2283014)
Sequence of human Thyroid Receptor alpha (THRa1), THRA (gene 7067) (P10827 whole entry, looked up, the tested form may be a part): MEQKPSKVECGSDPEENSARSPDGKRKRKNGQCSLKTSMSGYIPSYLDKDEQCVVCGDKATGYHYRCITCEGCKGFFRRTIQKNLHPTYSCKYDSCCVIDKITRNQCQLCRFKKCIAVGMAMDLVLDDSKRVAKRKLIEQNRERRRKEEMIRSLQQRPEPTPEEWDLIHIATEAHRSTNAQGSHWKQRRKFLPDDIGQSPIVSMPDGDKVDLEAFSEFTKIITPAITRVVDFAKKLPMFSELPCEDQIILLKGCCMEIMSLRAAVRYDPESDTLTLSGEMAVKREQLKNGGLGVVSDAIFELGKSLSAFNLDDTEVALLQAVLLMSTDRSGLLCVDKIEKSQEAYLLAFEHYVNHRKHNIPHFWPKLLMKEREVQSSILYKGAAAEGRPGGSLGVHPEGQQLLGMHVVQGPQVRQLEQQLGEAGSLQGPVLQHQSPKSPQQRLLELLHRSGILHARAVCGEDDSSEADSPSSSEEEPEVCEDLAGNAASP
How it was run: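 Transient HepG2 transfection, NR-Gal4 chimera driving GAL4-UAS reporters; 24 h compound exposure; total RNA, oligo(dT) RT, PCR, fluorescent primer extension, capillary electrophoresis. Upward direction vs DMSO control.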

[15] = ATG_PPRE_CIS: Attagene CIS-FACTORIAL HepG2 Assay for human Peroxisome Proliferator-activated Response Element (PPRE) (AID 2282958; active = hit-call score of the fitted dose curve at least 0.9, where 1 is the maximum; inactive = score below 0.9); conditions: HepG2 PPRE cis-element reporter, Attagene transcription factor profiling; actives raise or lower the signal
How it was run: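 HepG2 cells are transiently transfected with multiplexed cis-promoter reporter units to report endogenous PPAR activity. After 24 h dosing, reporter mRNA is read by RT-PCR and capillary electrophoresis. Fitting is bidirectional against DMSO.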

[16] = target: Peroxisome proliferator-activated receptor gamma (Homo sapiens) (UniProt P37231); test: ATG_PPARg_TRANS: Attagene TRANS-FACTORIAL HepG2 Assay for human Peroxisome Proliferator-activated Receptor-gamma (PPARg) (AID 2283007)
Sequence of Peroxisome proliferator-activated receptor gamma (Homo sapiens) (P37231 whole entry, looked up, the tested form may be a part): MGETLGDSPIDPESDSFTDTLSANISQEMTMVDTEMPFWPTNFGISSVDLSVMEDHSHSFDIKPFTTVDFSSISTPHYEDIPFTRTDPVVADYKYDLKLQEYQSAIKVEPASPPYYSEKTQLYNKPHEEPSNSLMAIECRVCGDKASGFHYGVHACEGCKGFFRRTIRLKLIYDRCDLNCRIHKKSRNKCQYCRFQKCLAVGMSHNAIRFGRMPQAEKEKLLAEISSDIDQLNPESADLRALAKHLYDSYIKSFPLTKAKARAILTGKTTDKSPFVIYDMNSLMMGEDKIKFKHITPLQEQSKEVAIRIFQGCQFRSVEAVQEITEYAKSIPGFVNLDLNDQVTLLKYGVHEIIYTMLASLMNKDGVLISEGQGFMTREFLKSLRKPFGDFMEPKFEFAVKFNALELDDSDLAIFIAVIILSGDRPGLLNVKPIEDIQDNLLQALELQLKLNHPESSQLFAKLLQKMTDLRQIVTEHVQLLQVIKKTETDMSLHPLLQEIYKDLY
How it was run: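 HepG2 cells are transiently transfected with GAL4-UAS reporter units driven by chimeric NR-Gal4 fusions and dosed for 24 h. Reporter mRNA is quantified by RT-PCR, 6-FAM labelling, HpaI digestion and capillary electrophoresis. Induction is scored against DMSO.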

[17] = target: Glucocorticoid receptor (Homo sapiens) (UniProt P04150); test: ATG_GR_TRANS: Attagene TRANS-FACTORIAL HepG2 Assay for human Glucocorticoid Receptor (GR) (AID 2282978); conditions: HepG2 Attagene TRANS GR reporter, mRNA transcription;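 also: activators score as hits since higher reporter transcript over DMSO is fitted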
Sequence of Glucocorticoid receptor (Homo sapiens) (P04150 whole entry, looked up, the tested form may be a part): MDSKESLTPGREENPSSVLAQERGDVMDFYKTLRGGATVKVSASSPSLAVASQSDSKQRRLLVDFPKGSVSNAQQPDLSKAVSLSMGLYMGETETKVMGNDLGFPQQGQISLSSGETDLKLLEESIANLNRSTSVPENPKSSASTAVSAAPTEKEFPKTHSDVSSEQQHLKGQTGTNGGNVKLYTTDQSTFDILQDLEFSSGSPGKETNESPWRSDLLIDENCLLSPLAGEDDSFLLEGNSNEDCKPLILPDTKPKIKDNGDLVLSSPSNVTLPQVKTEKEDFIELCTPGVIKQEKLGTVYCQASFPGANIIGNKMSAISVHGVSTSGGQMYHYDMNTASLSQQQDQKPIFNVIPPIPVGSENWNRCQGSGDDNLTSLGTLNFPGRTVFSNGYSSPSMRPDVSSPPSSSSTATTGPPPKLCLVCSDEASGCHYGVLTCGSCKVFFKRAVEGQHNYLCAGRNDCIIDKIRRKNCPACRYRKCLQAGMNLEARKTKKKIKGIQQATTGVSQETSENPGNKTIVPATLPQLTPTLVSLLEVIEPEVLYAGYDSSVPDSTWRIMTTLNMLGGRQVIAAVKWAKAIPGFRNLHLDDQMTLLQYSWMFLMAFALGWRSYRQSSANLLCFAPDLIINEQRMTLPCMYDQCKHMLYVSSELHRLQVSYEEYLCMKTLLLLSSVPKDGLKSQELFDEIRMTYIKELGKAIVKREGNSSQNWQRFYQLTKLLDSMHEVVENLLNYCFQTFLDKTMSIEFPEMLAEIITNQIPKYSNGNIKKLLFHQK
How it was run: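 HepG2 cells transiently transfected with GAL4-UAS reporter units and exogenous GR-Gal4 chimera, dosed 24 h. Reporter mRNA by RT-PCR, FAM labeling, HpaI digest and capillary electrophoresis; gain-of-signal fit versus DMSO.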

[18] = target: Oxysterols receptor LXR-beta (Homo sapiens) (UniProt P55055); test: ATG_LXRb_TRANS: Attagene TRANS-FACTORIAL HepG2 Assay for human Liver X Receptor beta (LXRb) (AID 2282981); conditions: HepG2 Attagene TRANS GAL4-LXRb reporter, mRNA
Sequence of Oxysterols receptor LXR-beta (Homo sapiens) (P55055 whole entry, looked up, the tested form may be a part): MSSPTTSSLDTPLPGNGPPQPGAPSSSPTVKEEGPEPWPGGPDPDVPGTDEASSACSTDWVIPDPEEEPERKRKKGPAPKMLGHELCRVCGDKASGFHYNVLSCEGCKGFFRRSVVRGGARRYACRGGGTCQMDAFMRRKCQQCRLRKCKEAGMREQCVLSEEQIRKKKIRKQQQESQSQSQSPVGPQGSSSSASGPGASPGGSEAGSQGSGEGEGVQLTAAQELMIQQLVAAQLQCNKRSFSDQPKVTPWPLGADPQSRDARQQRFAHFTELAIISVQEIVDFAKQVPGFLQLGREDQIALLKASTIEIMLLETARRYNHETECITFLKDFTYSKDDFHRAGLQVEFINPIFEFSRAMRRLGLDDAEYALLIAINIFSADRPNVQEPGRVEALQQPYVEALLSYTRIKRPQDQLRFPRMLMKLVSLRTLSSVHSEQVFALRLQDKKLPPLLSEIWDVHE
How it was run: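 Gain-of-signal mRNA reporter endpoint, DMSO as negative control. Transiently transfected HepG2 cells carrying the NR-Gal4 chimera and GAL4-UAS reporter units were treated 24 h; transcripts quantified by RT-PCR and capillary electrophoresis fluorescence.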

Measured: AC50

Brc1ccc(Oc2ccc(Br)cc2)cc1
active: [9] 65.4 µM
not listed: [12] | [13] | [14] | [15] | [16] | [17] | [18]
inactive: all other assays above

CC(O)(P(=O)(O)O)P(=O)(O)O
inactive: [12] | [3] | [13] | [14]

C[Si](C)(C)O[Si](C)(C)O[Si](C)(C)C
inactive: [15] | [3] | [13] | [16] | [6] | [8]

O=C(O)c1ccccc1C(=O)O
not listed: [2] | [3] | [10] | [11] | [13] | [15] | [16]
inactive: all other assays above

CCC(C)C1N=C(C)C(C)S1 (configuration not stated)
inactive: [1] | [12] | [17] | [3] | [18] | [7]

COc1ccc(C(=O)c2ccccc2O)c(O)c1
inactive: [7] | [8] | [10] | [11]

CCCCC(CC)COC(=O)C=Cc1ccc(OC)cc1 (configuration not stated)
inactive: [6] | [7] | [8] | [10] | [11]

— PubChem BioAssay (EPA / NIEHS)
